Laboratory results as given in the supplement of paper PMC8728848.
This excerpt belongs to a sample that is enriched for the strongest signals.

How the values were obtained:
Assay in all cases: glycan array binding signal (z-score within array); higher = stronger binding
Details in all cases: glycan notation: IUPAC condensed, linker removed
[1] = molecular target: Fuc(a1-2)Gal(b1-3)GalNAc(a1-3)[Fuc(a1-2)]Gal(b1-4)Glc
How it was run: (§1)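 Negative Z-scores can be read as non-binding. The Z-score is calculated within each array and then averaged across arrays of one protein sequence at different concentrations or buffers and across linkers. Arrays, 3228 in all, were curated from the Consortium for Functional Glycomics database and kept only where the protein sequence was available.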

[2] = molecular target: Fuc(a1-2)Gal(b1-3)[Fuc(a1-4)]GlcNAc
How it was run: as §1

[3] = molecular target: Fuc(a1-2)[Gal(a1-3)]Gal(b1-3)GlcNAc(b1-2)Man(a1-3)[Fuc(a1-2)[Gal(a1-3)]Gal(b1-3)GlcNAc(b1-2)Man(a1-6)]Man(b1-4)GlcNAc(b1-4)[Fuc(a1-6)]GlcNAc
How it was run: as §1

[4] = molecular target: Fuc(a1-2)[Gal(a1-3)]Gal(b1-3)GlcNAc(b1-6)GalNAc
How it was run: as §1

[5] = molecular target: Fuc(a1-2)[Gal(a1-3)]Gal(b1-4)GlcNAc(b1-3)[Fuc(a1-2)[Gal(a1-3)]Gal(b1-4)GlcNAc(b1-6)]GalNAc
How it was run: as §1

[6] = molecular target: Fuc(a1-2)[Gal(a1-3)]Gal(b1-4)[Fuc(a1-3)]GlcNAc(b1-3)GalNAc
How it was run: as §1

[7] = molecular target: Fuc(a1-2)[GalNAc(a1-3)]Gal(b1-3)GlcNAc(b1-6)GalNAc
How it was run: as §1

[8] = molecular target: Fuc(a1-2)[GalNAc(a1-3)]Gal(b1-4)[Fuc(a1-3)]GlcNAc(b1-3)GalNAc
How it was run: as §1

Fuc(a1-3)GlcNAc = molecular target: Fuc(a1-3)GlcNAc
How it was run: as §1

[9] = molecular target: Fuc(a1-3)[Gal(b1-4)]GlcNAc(b1-2)Man
How it was run: as §1

[10] = molecular target: Fuc(a1-3)[Gal(b1-4)]GlcNAc(b1-3)Gal(b1-3)[Fuc(a1-4)]GlcNAc
How it was run: as §1

Fuc(a1-4)GlcNAc = molecular target: Fuc(a1-4)GlcNAc
How it was run: as §1

[11] = molecular target: Gal(a1-4)Gal(b1-3)GlcNAc(b1-2)Man(a1-3)[Gal(a1-4)Gal(b1-3)GlcNAc(b1-2)Man(a1-6)]Man(b1-4)GlcNAc(b1-4)GlcNAc
How it was run: as §1

[12] = molecular target: Gal(a1-4)Gal(b1-4)GlcNAc(b1-3)Gal(b1-4)Glc
How it was run: as §1

[13] = molecular target: Gal(b1-3)GalNAc(b1-4)[Neu5Ac(a2-3)]Gal(b1-4)Glc
How it was run: as §1

[14] = molecular target: Gal(b1-3)GlcNAc(b1-2)Man(a1-3)[Gal(b1-3)GlcNAc(b1-2)Man(a1-6)]Man(b1-4)GlcNAc(b1-4)[Fuc(a1-6)]GlcNAc
How it was run: as §1

[15] = molecular target: Gal(b1-3)[Fuc(a1-4)]GlcNAc(b1-2)Man
How it was run: as §1

[16] = molecular target: Gal(b1-4)GalNAc(b1-3)[Fuc(a1-2)]Gal(b1-4)GlcNAc
How it was run: as §1

[17] = molecular target: Gal(b1-4)GlcNAc(b1-2)[Gal(b1-4)GlcNAc(b1-6)]Man(a1-6)[GlcNAc(b1-4)][Gal(b1-4)GlcNAc(b1-2)[Gal(b1-4)GlcNAc(b1-4)]Man(a1-3)]Man(b1-4)GlcNAc(b1-4)[Fuc(a1-6)]GlcNAc
How it was run: as §1

[18] = molecular target: Gal(b1-4)GlcNAc(b1-3)Gal(b1-4)GlcNAc(b1-3)Gal(b1-4)GlcNAc(b1-2)Man(a1-3)[Gal(b1-4)GlcNAc(b1-3)Gal(b1-4)GlcNAc(b1-3)Gal(b1-4)GlcNAc(b1-2)Man(a1-6)]Man(b1-4)GlcNAc(b1-4)[Fuc(a1-6)]GlcNAc
How it was run: as §1

[19] = molecular target: Gal(b1-4)GlcNAc(b1-3)Gal(b1-4)GlcNAc(b1-3)Gal(b1-4)GlcNAc(b1-3)Gal(b1-4)GlcNAc(b1-2)Man(a1-3)[Gal(b1-4)GlcNAc(b1-3)Gal(b1-4)GlcNAc(b1-3)Gal(b1-4)GlcNAc(b1-3)Gal(b1-4)GlcNAc(b1-2)Man(a1-6)]Man(b1-4)GlcNAc(b1-4)[Fuc(a1-6)]GlcNAc
How it was run: as §1

[20] = molecular target: Gal(b1-4)GlcNAc(b1-6)GalNAc
How it was run: as §1

Gal3S(b1-3)GlcNAc = molecular target: Gal3S(b1-3)GlcNAc
How it was run: as §1

[21] = molecular target: Gal3S(b1-4)[Fuc(a1-3)]Glc6S
How it was run: as §1

GalNAc(a1-3)Gal = molecular target: GalNAc(a1-3)Gal
How it was run: as §1

GalNAc(b1-3)GlcNAc = molecular target: GalNAc(b1-3)GlcNAc
How it was run: as §1

GalNAc(b1-4)GlcNAc = molecular target: GalNAc(b1-4)GlcNAc
How it was run: as §1

GalNAc4S6S(b1-4)GlcNAc = molecular target: GalNAc4S6S(b1-4)GlcNAc
How it was run: as §1

[22] = molecular target: Glc(a1-6)Glc(a1-6)Glc(a1-6)Glc
How it was run: as §1

[23] = molecular target: GlcNAc(a1-4)Gal(b1-4)GlcNAc(b1-3)Gal(b1-4)GlcNAc
How it was run: as §1

B1: AidA (Burkholderia cenocepacia) (protein)
chain: MSRVTDVLVSFDTETILKKYPNPSKNPAAPTLIDWRYVYMVTNQDNVISGQAGGELDLKAQVGDLIRWRETSLSLGFENQVVFYKFIGNVGNDLISTPTPRVAEASIPVPNTSKPEVPTCQKVANYYWSSECLKVGRVTYHFQFQIIDRNCQSQGCFSWDPFISIHN
glycan array binding signal (z-score) [1]: -0.374
glycan array binding signal (z-score) [2]: -0.268
glycan array binding signal (z-score) [3]: 1.35
glycan array binding signal (z-score) [4]: 0.594
glycan array binding signal (z-score) [5]: 0.451
glycan array binding signal (z-score) [6]: -0.44
glycan array binding signal (z-score) [7]: 1.7
glycan array binding signal (z-score) [8]: 19.7
glycan array binding signal (z-score) (Fuc(a1-3)GlcNAc): -0.017
glycan array binding signal (z-score) [9]: 0.556
glycan array binding signal (z-score) [10]: -0.459
glycan array binding signal (z-score) (Fuc(a1-4)GlcNAc): 3.1
glycan array binding signal (z-score) [11]: 0.346
glycan array binding signal (z-score) [12]: -0.277
glycan array binding signal (z-score) [13]: 0.172
glycan array binding signal (z-score) [14]: -0.149
glycan array binding signal (z-score) [15]: -0.108
glycan array binding signal (z-score) [16]: -0.557
glycan array binding signal (z-score) [17]: -0.272
glycan array binding signal (z-score) [18]: 1.44
glycan array binding signal (z-score) [19]: 0.416
glycan array binding signal (z-score) [20]: -0.507
glycan array binding signal (z-score) (Gal3S(b1-3)GlcNAc): 2.41
glycan array binding signal (z-score) [21]: 2.38
glycan array binding signal (z-score) (GalNAc(a1-3)Gal): 0.384
glycan array binding signal (z-score) (GalNAc(b1-3)GlcNAc): -0.115
glycan array binding signal (z-score) (GalNAc(b1-4)GlcNAc): 1.43
glycan array binding signal (z-score) (GalNAc4S6S(b1-4)GlcNAc): -0.374
glycan array binding signal (z-score) [22]: -0.597
glycan array binding signal (z-score) [23]: 0.177
